Assay results as given in PubChem BioAssay (EPA / NIEHS).
A structure can be active in one record and inactive in another. The source made the active and inactive calls. How the source made its calls: active means hit-call score of the fitted dose curve at least 0.9, where 1 is the maximum; inactive means score below 0.9.

Legend:
[1] = read-out: Urokinase-type plasminogen activator receptor (uPAR), PLAUR (gene 5329); experiment: BSK_4H_uPAR: BioMAP Diversity Plus: 4H Assay for Urokinase-type plasminogen activator receptor (uPAR) Biomarker Activity (AID 2283030); details: primary human endothelial cells (HUVEC); actives raise or lower the signal
How it was run: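 Primary human umbilical vein endothelial cells were exposed to chemical for 24 h before cell-surface uPAR was quantified by ELISA. Activity was fitted bidirectionally against the DMSO negative control baseline.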

[2] = read-out: Vascular endothelial growth factor receptor 2 (Homo sapiens) (UniProt P35968); experiment: BSK_4H_VEGFRII: BioMAP Diversity Plus: 4H Assay for Vascular endothelial growth factor receptor 2 (VEGFR2) Biomarker Activity (AID 2283031); details: primary human endothelial cells (HUVEC); actives raise or lower the signal;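 on AC50: cell-surface VEGFR2 protein level quantified by ELISA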
How it was run: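 Primary human umbilical vein endothelial cells in the BioMAP 4H system were dosed with test chemical, and 24 h later VEGFRII was measured by ELISA. Activity was fitted bidirectionally against DMSO as negative control and baseline.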

[3] = read-out: Human Leukocyte Antigen - DR isotype (HLADR), HLA-DRA (gene 3122); experiment: BSK_BE3C_HLADR: BioMAP Diversity Plus: BE3C Assay for Human Leukocyte Antigen - DR isotype (HLADR) Biomarker Activity (AID 2283032); details: primary human bronchial epithelial cells; actives raise or lower the signal
How it was run: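 Primary human bronchial epithelial cells (BE3C); 24 h chemical exposure; HLA-DR by ELISA; bidirectional curve fit vs DMSO baseline.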

[4] = read-out: Vascular cell adhesion molecule 1 (VCAM1), VCAM1 (gene 7412); experiment: BSK_4H_VCAM1: BioMAP Diversity Plus: 4H Assay for Vascular cell adhesion molecule 1 (VCAM1) Biomarker Activity (AID 2283033); details: primary human endothelial cells (HUVEC); actives raise or lower the signal;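 on outcome: cell-surface VCAM-1 protein measured by ELISA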
How it was run: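 HUVEC, 24 h post-dose; VCAM-1 by ELISA. Bidirectional curve fit vs DMSO baseline. Parallel SRB total-protein stain (0.1% SRB after 10% TCA fixation, 560 nm) for cytotoxicity.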

[5] = read-out: Interferon-gamma inducible Protein 10 (IP10), CXCL10 (gene 3627); experiment: BSK_BE3C_IP10: BioMAP Diversity Plus: BE3C Assay for Interferon-gamma inducible Protein 10 (IP10) Biomarker Activity (AID 2283034); details: primary human bronchial epithelial cells; actives raise or lower the signal
How it was run: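 ELISA readout of IP-10 in BE3C system: primary human bronchial epithelial cells, 24 h post-dosing; bidirectional curve fit vs DMSO baseline.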

[6] = read-out: Monokine induced gamma interferon (MIG), CXCL9 (gene 4283); experiment: BSK_BE3C_MIG: BioMAP Diversity Plus: BE3C Assay for Monokine induced gamma interferon (MIG) Biomarker Activity (AID 2283035); details: primary human bronchial epithelial cells; actives raise or lower the signal;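 on outcome: MIG protein measured by ELISA in BE3C cultures after 24 h of dosing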
How it was run: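 hu bronchial epithelial 1° cells, 24 h cpd; MIG by ELISA; bidirectional fit, DMSO = baseline.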

[7] = read-out: Transforming growth factor beta 1 (TGFb1), TGFB1 (gene 7040); experiment: BSK_BE3C_TGFb1: BioMAP Diversity Plus: BE3C Assay for Transforming growth factor beta 1 (TGFb1) Biomarker Activity (AID 2283036;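 on outcome: TGF-b1 protein level measured by ELISA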); details: primary human bronchial epithelial cells; actives raise or lower the signal
How it was run: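 Read-out: ELISA for TGF-b1 in primary human bronchial epithelial cultures, 24 h post-dose. Bidirectional curve fitting vs DMSO control; gain or loss of signal both scored.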

[8] = read-out: urokinase plasminogen activator (uPA), PLAU (gene 5328); experiment: BSK_BE3C_uPA: BioMAP Diversity Plus: BE3C Assay for urokinase plasminogen activator (uPA) Biomarker Activity (AID 2283038); details: primary human bronchial epithelial cells; actives raise or lower the signal;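 on outcome: uPA protein level quantified by ELISA in cell cultures; uPA read one day after compound addition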
How it was run: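 Human primary bronchial epithelial cells were exposed to chemical for 24 h, then uPA levels were measured by ELISA. Responses were fitted bidirectionally against DMSO as negative control and baseline. Parallel SRB staining of total protein gauged overt cytotoxicity.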

[9] = read-out: Urokinase-type plasminogen activator receptor (uPAR), PLAUR (gene 5329); experiment: BSK_BE3C_uPAR: BioMAP Diversity Plus: BE3C Assay for Urokinase-type plasminogen activator receptor (uPAR) Biomarker Activity (AID 2283039); details: primary human bronchial epithelial cells; actives raise or lower the signal;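 on outcome: cells exposed to compound for one day before measurement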
How it was run: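 ELISA readout of uPAR on human lung primary bronchial epithelial cells, 24 h post-dosing. Bidirectional curve fit relative to DMSO vehicle baseline; gain or loss of signal both scored.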

[10] = read-out: Interleukin-6 (IL6), IL6 (gene 3569); experiment: BSK_CASM3C_IL6: BioMAP Diversity Plus: CASM3C Assay for Interleukin-6 (IL6) Biomarker Activity for (AID 2283040); details: primary human coronary artery smooth muscle cells; actives raise or lower the signal
[11] = read-out: Interleukin-8 (IL8), CXCL8 (gene 3576); experiment: BSK_CASM3C_IL8: BioMAP Diversity Plus: CASM3C Assay for Interleukin-8 (IL8) Biomarker Activity (AID 2283042); details: primary human coronary artery smooth muscle cells; actives raise or lower the signal;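 further: IL-8 protein level quantified by ELISA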
[12] = read-out: Human Leukocyte Antigen - DR isotype (HLADR), HLA-DRA (gene 3122); experiment: BSK_CASM3C_HLADR: BioMAP Diversity Plus: CASM3C Assay for Human Leukocyte Antigen - DR isotype (HLADR) Biomarker Activity (AID 2283043); details: primary human coronary artery smooth muscle cells; actives raise or lower the signal;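 further: cell-surface HLA-DR protein level quantified by ELISA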
[13] = read-out: Macrophage colony-stimulating factor (MCSF), CSF1 (gene 1435); experiment: BSK_CASM3C_MCSF: BioMAP Diversity Plus: CASM3C Assay for Macrophage colony-stimulating factor (MCSF) Biomarker Activity (AID 2283044); details: primary human coronary artery smooth muscle cells; actives raise or lower the signal;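 further: M-CSF protein amount quantified by ELISA after 24 h exposure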
[14] = read-out: Low-density lipoprotein receptor (LDLR), LDLR (gene 3949); experiment: BSK_CASM3C_LDLR: BioMAP Diversity Plus: CASM3C Assay for Low-density lipoprotein receptor (LDLR) Biomarker Activity (AID 2283045); details: primary human coronary artery smooth muscle cells; actives raise or lower the signal;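 further: LDLR protein level on the cell surface quantified by ELISA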
[15] = read-out: Monocyte Chemoattractant Protein-1 (MCP1), CCL2 (gene 6347); experiment: BSK_CASM3C_MCP1: BioMAP Diversity Plus: CASM3C Assay for Monocyte Chemoattractant Protein-1 (MCP1) Biomarker Activity (AID 2283046); details: primary human coronary artery smooth muscle cells; actives raise or lower the signal;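 further: MCP-1 level quantified by ELISA 24 h after dosing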
[16] = BSK_CASM3C_Proliferation: Cell Proliferation Assessment in the BioMAP Diversity Plus: CASM3C Assay (AID 2283047); details: primary human coronary artery smooth muscle cells;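 further: sulforhodamine B total protein stain as relative cell number at 560 nm; sub-confluent cells exposed 48 h before staining; fitted both ways against DMSO so gain or loss of cell number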
[17] = read-out: Monokine induced gamma interferon (MIG), CXCL9 (gene 4283); experiment: BSK_CASM3C_MIG: BioMAP Diversity Plus: CASM3C Assay for Monokine induced gamma interferon (MIG) Biomarker Activity (AID 2283048); details: primary human coronary artery smooth muscle cells; actives raise or lower the signal
[18] = read-out: serum amyloid A (SAA), SAA1 (gene 6288); experiment: BSK_CASM3C_SAA: BioMAP Diversity Plus: CASM3C Assay for serum amyloid A (SAA) Biomarker Activity (AID 2283049); details: primary human coronary artery smooth muscle cells; actives raise or lower the signal;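 further: SAA protein level quantified by ELISA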
[19] = read-out: Tissue plasminogen activator (tPA), PLAT (gene 5327); experiment: BSK_BE3C_tPA: BioMAP Diversity Plus: BE3C Assay for Tissue plasminogen activator (tPA) Biomarker Activity (AID 2283041); details: primary human bronchial epithelial cells; actives raise or lower the signal;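 on outcome: tPA level quantified by ELISA one day after compound addition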
How it was run: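 ELISA read-out of tPA on human primary bronchial epithelial cells, 24 h post-dosing; bidirectional fit vs DMSO negative control/baseline.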

[20] = read-out: Plasminogen activator inhibitor-1 (PAI1), SERPINE1 (gene 5054); experiment: BSK_BE3C_PAI1: BioMAP Diversity Plus: BE3C Assay for Plasminogen activator inhibitor-1 (PAI1) Biomarker Activity (AID 2283037); details: primary human bronchial epithelial cells; actives raise or lower the signal
How it was run: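 ELISA read-out of PAI-1 from human bronchial epithelial primary cells, 24 h post-dosing; bidirectional curve fit vs DMSO baseline, gain or loss of signal scored.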

Nc1ccc(N)c([N+](=O)[O-])c1
outcome [1]: inactive
outcome [2]: inactive
outcome [3]: inactive
outcome [4]: inactive
outcome [5]: inactive
outcome [6]: inactive
outcome [7]: inactive
outcome [8]: inactive
outcome [9]: inactive
outcome [10]: inactive
outcome [11]: inactive
outcome [12]: inactive
outcome [13]: inactive
outcome [14]: inactive
AC50 [15]: 7.95 µM (active)
outcome [16]: inactive
outcome [17]: inactive
outcome [18]: inactive

CC(=O)c1ccc(C)cc1
outcome [1]: inactive
AC50 [2]: 1.45 µM (active)
outcome [2]: inactive
outcome [4]: inactive
outcome [5]: inactive
outcome [6]: inactive
outcome [8]: inactive
outcome [9]: inactive
outcome [10]: inactive
outcome [11]: inactive
outcome [12]: inactive
outcome [13]: inactive
outcome [14]: inactive
outcome [15]: inactive
outcome [16]: inactive
outcome [17]: inactive
outcome [18]: inactive

C=C(F)C(=O)OC(C(F)(F)F)C(F)(F)F
outcome [1]: inactive
outcome [2]: inactive
outcome [3]: inactive
outcome [4]: inactive
outcome [5]: inactive
outcome [6]: inactive
outcome [8]: inactive
outcome [9]: inactive
outcome [10]: inactive
outcome [11]: inactive
outcome [12]: inactive
outcome [13]: inactive
outcome [14]: inactive
outcome [15]: inactive
outcome [16]: inactive
outcome [17]: inactive
outcome [18]: inactive

O=C1OC2(c3ccc(O)cc3Oc3cc(O)ccc32)c2ccccc21
outcome [1]: inactive
outcome [2]: inactive
outcome [4]: inactive
outcome [5]: inactive
outcome [6]: inactive
outcome [7]: inactive
outcome [8]: inactive
outcome [9]: inactive
outcome [10]: inactive
outcome [19]: inactive
outcome [11]: inactive
outcome [12]: inactive
outcome [13]: inactive
outcome [14]: inactive
outcome [15]: inactive
outcome [16]: inactive
outcome [17]: inactive
outcome [18]: inactive

CCCCOCCOCCO
outcome [1]: inactive
outcome [2]: inactive
outcome [4]: inactive
outcome [5]: inactive
outcome [6]: inactive
outcome [7]: inactive
outcome [8]: inactive
outcome [9]: inactive
outcome [10]: inactive
outcome [19]: inactive
outcome [11]: inactive
outcome [12]: inactive
outcome [13]: inactive
outcome [14]: inactive
outcome [15]: inactive
outcome [16]: inactive
outcome [17]: inactive
outcome [18]: inactive

COC(=O)c1ccc(C(=O)OC)cc1
outcome [1]: inactive
outcome [2]: inactive
outcome [4]: inactive
outcome [5]: inactive
outcome [6]: inactive
outcome [7]: inactive
outcome [8]: inactive
outcome [9]: inactive
outcome [10]: inactive
outcome [11]: inactive
outcome [12]: inactive
outcome [13]: inactive
outcome [14]: inactive
outcome [15]: inactive
outcome [16]: inactive
outcome [17]: inactive
outcome [18]: inactive

CC(C)(CO)CO
outcome [1]: inactive
outcome [2]: inactive
outcome [4]: inactive
AC50 [5]: 5.62 µM (active)
outcome [5]: inactive
AC50 [6]: 8.35 µM (active)
outcome [6]: inactive
outcome [8]: inactive
outcome [9]: inactive
outcome [10]: inactive
outcome [11]: inactive
outcome [12]: inactive
outcome [13]: inactive
outcome [14]: inactive
outcome [15]: inactive
outcome [16]: inactive
outcome [17]: inactive
outcome [18]: inactive

CCCCCCCC1CCCC1=O (centres undefined)
AC50 [1]: 30.7 µM (active)
outcome [2]: inactive
AC50 [4]: 31.5 µM (active)
AC50 [5]: 33.5 µM (active)
outcome [6]: inactive
AC50 [7]: 36.6 µM (active)
AC50 [8]: 32.4 µM (active)
outcome [9]: inactive
AC50 [10]: 31 µM (active)
AC50 [19]: 33.4 µM (active)
outcome [11]: inactive
AC50 [12]: 35.2 µM (active)
AC50 [13]: 31.9 µM (active)
AC50 [14]: 30.5 µM (active)
AC50 [15]: 34.3 µM (active)
AC50 [16]: 31.2 µM (active)
AC50 [17]: 31.8 µM (active)
AC50 [18]: 36.2 µM (active)

O=S1(=O)CC(Cl)(Cl)C(Cl)(Cl)C1
AC50 [1]: 0.921 µM (active)
outcome [2]: inactive
AC50 [4]: 0.582 µM (active)
AC50 [5]: 1.07 µM (active)
AC50 [6]: 2.04 µM (active)
AC50 [7]: 0.582 µM (active)
AC50 [8]: 1.08 µM (active)
AC50 [9]: 1.66 µM (active)
AC50 [10]: 1.44 µM (active)
AC50 [11]: 1.3 µM (active)
AC50 [12]: 0.421 µM (active)
AC50 [13]: 0.908 µM (active)
AC50 [14]: 0.389 µM (active)
AC50 [15]: 1.11 µM (active)
AC50 [16]: 0.113 µM (active)
AC50 [17]: 2.22 µM (active)
AC50 [18]: 0.764 µM (active)

CC(=O)CCC=C(C)CCC=C(C)C
outcome [1]: inactive
outcome [2]: inactive
AC50 [4]: 28.9 µM (active)
outcome [5]: inactive
outcome [6]: inactive
outcome [7]: inactive
outcome [8]: inactive
outcome [9]: inactive
outcome [10]: inactive
outcome [19]: inactive
outcome [11]: inactive
outcome [12]: inactive
outcome [13]: inactive
outcome [14]: inactive
outcome [15]: inactive
AC50 [16]: 0.197 µM (active)
outcome [17]: inactive
outcome [18]: inactive

CCC(=O)OCC=Cc1ccccc1
outcome [1]: inactive
outcome [2]: inactive
outcome [4]: inactive
outcome [5]: inactive
outcome [6]: inactive
outcome [7]: inactive
outcome [20]: inactive
outcome [8]: inactive
outcome [9]: inactive
outcome [10]: inactive
outcome [11]: inactive
outcome [12]: inactive
outcome [13]: inactive
outcome [14]: inactive
outcome [15]: inactive
outcome [16]: inactive
outcome [17]: inactive
outcome [18]: inactive
